# Source: publication PMC5540273 (PLoS ONE, 2017)
# Experiments:
# Conditions in all cases: concentration: 1 μM, replicates: in singlicate; n = 1
# NEK5 = test system: NEK5
# NEK6 = test system: NEK6
# NEK7 = test system: NEK7
# NEK9 = test system: NEK9
# NIK = test system: T1, NIK
# T1 construct: gene MAP3K14
# NIM1 = test system: T2, NIM1
# T2 construct: gene MGC42105
# NLK = test system: NLK
# OSR1 = test system: T3, OSR1
# T3 construct: gene OXSR1
# PAK1 = test system: PAK1
# PAK2 = test system: PAK2
# PAK3 = test system: PAK3
# PAK4 = test system: PAK4
# PAK6 = test system: PAK6
# PAK7 = test system: PAK7
# PCTK1 = test system: T4, PCTK1
# T4 construct: gene CDK16
# PCTK2 = test system: T5, PCTK2
# T5 construct: gene CDK17
# PCTK3 = test system: T6, PCTK3
# T6 construct: gene CDK18
# PDGFRA = test system: PDGFRA
# PDGFRB = test system: PDGFRB
# PDPK1 = test system: PDPK1
# 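Further: KINOMEscan kinase panel screen.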
Compound,%Inh (NEK5) [%],%Inh (NEK6) [%],%Inh (NEK7) [%],%Inh (NEK9) [%],%Inh (NIK) [%],%Inh (NIM1) [%],%Inh (NLK) [%],%Inh (OSR1) [%],%Inh (PAK1) [%],%Inh (PAK2) [%],%Inh (PAK3) [%],%Inh (PAK4) [%],%Inh (PAK6) [%],%Inh (PAK7) [%],%Inh (PCTK1) [%],%Inh (PCTK2) [%],%Inh (PCTK3) [%],%Inh (PDGFRA) [%],%Inh (PDGFRB) [%],%Inh (PDPK1) [%]
CNc1nc(-c2ccc3c(N)n[nH]c3c2)cc(N2C[C@@H](C(=O)NC3CCCCC3)OC[C@H]2C)n1 [GSK2375584],11,0,0,4,5,0,9,6,14,16,0,0,0,24,0,10,21,0,35,79
Cc1nccc(-c2c(-c3ccc(F)cc3)ncn2CCCN2CCOCC2)n1.Cl [SB-282975],16,20,0,13,48,15,0,15,0,6,0,0,0,0,1,3,10,0,0,29
Cn1cncc1C(=O)NC1CCN(c2ccnc(Nc3ccc(F)cc3)n2)C1 (centres unmarked) [GSK1379717],17,0,0,0,25,24,13,0,0,0,0,0,0,0,4,0,16,2,14,0
O=C(Nc1n[nH]c2nc(-c3cccs3)c(Br)cc12)C1CCCC1 [SB-743341],14,16,14,15,0,15,2,8,0,13,0,0,9,0,46,54,56,32,74,0
CCCCc1nn2ncccc2c1-c1ccnc(NC2CC2)n1 [GW684374],4,0,0,4,0,1,68,0,6,0,0,0,0,0,7,0,15,0,68,0
Nc1nccc(-c2c(-c3ccc(F)cc3)ncn2C2CCN(Cc3ccccc3)CC2)n1 [SB-219980],1,9,0,6,15,10,93.9,10,0,19,5,0,0,0,3,0,0,22,20,0
CS(=O)(=O)CCNCc1nc(-c2ccc3ncnc(Nc4ccc5c(cnn5Cc5ccccc5)c4)c3c2)cs1.Cl.Cl [GW569716],0,0,0,0,26,41,16,0,0,1,22,0,0,0,0,0,16,0,10,0
Cc1ccc(NC(=O)Nc2ccc(Cl)cc2)cc1-c1ccc(C(=O)Nc2ccncc2)cc1 [GSK1398472],10,0,0,0,22,16,11,5,0,0,21,0,0,0,5,0,0,10,99.7,0
Cn1cncc1-c1cc2c(Nc3ccc(OCc4ccccc4)cc3)ncnc2cn1 [GW281179],26,0,0,45,3,21,29,14,10,19,0,0,0,0,11,0,21,0,16,0
O=C1NC(=O)C(c2ccc(Cl)cc2)=C1Nc1cccc(Cl)c1 [SB-317651],6,0,0,0,5,12,0,0,2,17,14,18,0,0,0,15,12,9,0,0
O=C(Nc1n[nH]c2nc(-c3ccco3)c(Br)cc12)C1CCN(Cc2ccccc2)C1.O=C(O)[C@H](O)[C@@H](O)C(=O)O (centres unmarked) [SB-742034],0,1,11,0,0,0,0,5,3,35,12,0,0,8,86,83,76,7,30,18
Cc1ccc(NC(=O)Nc2ccc(Cl)c(C(F)(F)F)c2)cc1-c1ccc(C(=O)Nc2ccncc2)cc1 [GSK1398470],11,12,2,20,0,0,21,35,19,19,22,0,0,2,0,6,14,19,97.5,26
CCn1c(-c2c(N)noc2C)nc2cnccc21 [SB-737856],0,0,2,0,3,36,0,4,27,32,3,0,0,0,0,0,44,0,0,2
CC(=O)c1cccc(NC(=O)NC2CCN(c3ccnc(Nc4ccc(F)cc4)n3)C2)c1 (centres unmarked) [GSK1379710],35,0,0,15,0,38,25,5,8,0,0,0,0,20,8,19,24,10,43,0
COC(=O)C(NC(=O)NC1CCN(c2ccnc(Nc3ccc(F)cc3)n2)C1)c1ccccc1 (centres unmarked) [GSK1379712],6,0,0,16,4,37,2,0,0,1,0,0,0,2,0,14,24,14,38,0
c1ccc(-c2ccnc3[nH]ccc23)cc1 [SB-693578],8,0,0,0,43,26,23,30,0,0,0,0,4,4,7,0,24,0,0,0

Compound,%Inh (NEK5) [%],%Inh (NEK6) [%],%Inh (NEK7) [%],%Inh (NEK9) [%],%Inh (NIK) [%],%Inh (NIM1) [%],%Inh (NLK) [%],%Inh (OSR1) [%],%Inh (PAK1) [%],%Inh (PAK2) [%],%Inh (PAK3) [%],%Inh (PAK4) [%],%Inh (PAK6) [%],%Inh (PAK7) [%],%Inh (PCTK1) [%],%Inh (PCTK2) [%],%Inh (PCTK3) [%],%Inh (PDGFRA) [%],%Inh (PDGFRB) [%],%Inh (PDPK1) [%]
Cn1cnc2c(N)ncnc21 [SKF-97623],0,0,0,0,41,3,0,0,3,5,0,0,0,0,0,0,0,100,0,0
COc1ccc(-c2coc3ccc(-c4nnc(C)o4)cc23)cc1,0,0,0,0,0,0,0,1,23,0,0,5,6,5,56,0,11,0,0,33
Cc1c(Cn2c(C)c(C)n3c(=O)cc(N4CCOCC4)nc23)cccc1C(F)(F)F [GSK2328680],0,0,0,12,9,11,12,11,0,0,0,19,0,0,0,0,31,0,16,0
Cc1ccccc1Cn1ccn2c(=O)cc(N3CCOCC3)nc12 [GSK2269905],4,0,0,0,0,19,9,6,12,13,0,0,0,0,1,0,0,0,13,0
COC(=O)c1cccc(NC(=O)NC2CCN(c3ccnc(Nc4ccc(F)cc4)n3)C2)c1 (centres unmarked) [GSK1379725],10,0,0,0,0,27,0,10,0,0,0,0,0,0,10,0,12,0,36,0
Cc1ccccc1-c1cc(-c2c[nH]nc2-c2ccccn2)ccn1 [GW680061],9,0,0,0,28,18,15,9,0,5,0,0,0,0,2,7,20,0,41,0
COc1ccc(Nc2nccc(NCCNC(=O)Nc3cc(C)ccc3C)n2)cc1 [GSK1379899],0,0,8,5,11,0,0,2,0,0,22,0,0,0,2,0,2,0,5,0
Nc1cccc(-c2ccc3c(N)n[nH]c3c2)n1 [GSK2192730],9,0,0,17,1,0,0,3,16,5,0,0,8,7,4,20,3,2,18,0
CS(=O)(=O)CCNCc1nc(-c2ccc3ncnc(Nc4ccc(OCc5ccccc5)c(Cl)c4)c3c2)cs1.Cl [GW582764],0,0,0,0,4,38,0,2,15,19,24,0,0,0,6,0,17,0,8,0
COc1ccc(CSc2nnc(-c3ccc4nccn4c3)o2)cc1C(F)(F)F,4,10,7,0,0,0,18,8,15,61,0,16,35,22,13,8,3,28,0,0
Cc1ccc(NC(=O)Nc2ccccc2)cc1-c1ccc(C(=O)Nc2ccncc2)cc1 [GSK1398471],4,0,0,23,0,0,51,14,20,13,11,0,0,1,4,0,21,49,100,26
CNCc1ccc2nc(NC(=O)c3ccc(C(C)(C)C)cc3)cn2c1,0,2,10,3,28,3,1,22,7,26,4,4,0,0,41,3,0,73,74,3
O=c1cc(N2CCOCC2)nc2n(Cc3ccccc3F)ccn12 [GSK2297428],0,0,0,0,0,2,0,0,21,0,24,0,0,9,0,0,0,0,8,0
COc1ccc(Nc2nccc(N3CCC(NC(=O)C(C)c4ccc(Cl)cc4)CC3)n2)cc1 (centres unmarked) [GSK1379812],54,55,0,10,0,11,35,0,21,15,47,2,0,22,100,0,15,0,27,7
FC(F)(F)c1ccccc1-c1cc(-c2c[nH]nc2-c2ccccn2)ccn1 [GW679396],4,0,1,4,13,4,18,0,6,2,8,0,3,0,0,10,7,0,19,18
